Experimental data reported in the supplement of paper PMC11732987, “Enantioselective OTUD7B fragment discovery through chemoproteomics screening and high-throughput optimisation” (Communications Chemistry, 2025).

How the values were obtained:
Assay in all cases: log2 ratio of Biotin-Ahx-Ub-VS probe labelling (fragment/DMSO); higher = less target engagement (more negative = stronger competition), active = hit call of the paper (q ≤ 0.05, log2 ratio ≤ -1)
Conditions in all cases: compound concentration: 200 uM; treatment time: 3 h
USP34 = USP34 (UniProt Q70CQ2)
Sequence of USP34 (Q70CQ2 whole entry, the tested form may be a part): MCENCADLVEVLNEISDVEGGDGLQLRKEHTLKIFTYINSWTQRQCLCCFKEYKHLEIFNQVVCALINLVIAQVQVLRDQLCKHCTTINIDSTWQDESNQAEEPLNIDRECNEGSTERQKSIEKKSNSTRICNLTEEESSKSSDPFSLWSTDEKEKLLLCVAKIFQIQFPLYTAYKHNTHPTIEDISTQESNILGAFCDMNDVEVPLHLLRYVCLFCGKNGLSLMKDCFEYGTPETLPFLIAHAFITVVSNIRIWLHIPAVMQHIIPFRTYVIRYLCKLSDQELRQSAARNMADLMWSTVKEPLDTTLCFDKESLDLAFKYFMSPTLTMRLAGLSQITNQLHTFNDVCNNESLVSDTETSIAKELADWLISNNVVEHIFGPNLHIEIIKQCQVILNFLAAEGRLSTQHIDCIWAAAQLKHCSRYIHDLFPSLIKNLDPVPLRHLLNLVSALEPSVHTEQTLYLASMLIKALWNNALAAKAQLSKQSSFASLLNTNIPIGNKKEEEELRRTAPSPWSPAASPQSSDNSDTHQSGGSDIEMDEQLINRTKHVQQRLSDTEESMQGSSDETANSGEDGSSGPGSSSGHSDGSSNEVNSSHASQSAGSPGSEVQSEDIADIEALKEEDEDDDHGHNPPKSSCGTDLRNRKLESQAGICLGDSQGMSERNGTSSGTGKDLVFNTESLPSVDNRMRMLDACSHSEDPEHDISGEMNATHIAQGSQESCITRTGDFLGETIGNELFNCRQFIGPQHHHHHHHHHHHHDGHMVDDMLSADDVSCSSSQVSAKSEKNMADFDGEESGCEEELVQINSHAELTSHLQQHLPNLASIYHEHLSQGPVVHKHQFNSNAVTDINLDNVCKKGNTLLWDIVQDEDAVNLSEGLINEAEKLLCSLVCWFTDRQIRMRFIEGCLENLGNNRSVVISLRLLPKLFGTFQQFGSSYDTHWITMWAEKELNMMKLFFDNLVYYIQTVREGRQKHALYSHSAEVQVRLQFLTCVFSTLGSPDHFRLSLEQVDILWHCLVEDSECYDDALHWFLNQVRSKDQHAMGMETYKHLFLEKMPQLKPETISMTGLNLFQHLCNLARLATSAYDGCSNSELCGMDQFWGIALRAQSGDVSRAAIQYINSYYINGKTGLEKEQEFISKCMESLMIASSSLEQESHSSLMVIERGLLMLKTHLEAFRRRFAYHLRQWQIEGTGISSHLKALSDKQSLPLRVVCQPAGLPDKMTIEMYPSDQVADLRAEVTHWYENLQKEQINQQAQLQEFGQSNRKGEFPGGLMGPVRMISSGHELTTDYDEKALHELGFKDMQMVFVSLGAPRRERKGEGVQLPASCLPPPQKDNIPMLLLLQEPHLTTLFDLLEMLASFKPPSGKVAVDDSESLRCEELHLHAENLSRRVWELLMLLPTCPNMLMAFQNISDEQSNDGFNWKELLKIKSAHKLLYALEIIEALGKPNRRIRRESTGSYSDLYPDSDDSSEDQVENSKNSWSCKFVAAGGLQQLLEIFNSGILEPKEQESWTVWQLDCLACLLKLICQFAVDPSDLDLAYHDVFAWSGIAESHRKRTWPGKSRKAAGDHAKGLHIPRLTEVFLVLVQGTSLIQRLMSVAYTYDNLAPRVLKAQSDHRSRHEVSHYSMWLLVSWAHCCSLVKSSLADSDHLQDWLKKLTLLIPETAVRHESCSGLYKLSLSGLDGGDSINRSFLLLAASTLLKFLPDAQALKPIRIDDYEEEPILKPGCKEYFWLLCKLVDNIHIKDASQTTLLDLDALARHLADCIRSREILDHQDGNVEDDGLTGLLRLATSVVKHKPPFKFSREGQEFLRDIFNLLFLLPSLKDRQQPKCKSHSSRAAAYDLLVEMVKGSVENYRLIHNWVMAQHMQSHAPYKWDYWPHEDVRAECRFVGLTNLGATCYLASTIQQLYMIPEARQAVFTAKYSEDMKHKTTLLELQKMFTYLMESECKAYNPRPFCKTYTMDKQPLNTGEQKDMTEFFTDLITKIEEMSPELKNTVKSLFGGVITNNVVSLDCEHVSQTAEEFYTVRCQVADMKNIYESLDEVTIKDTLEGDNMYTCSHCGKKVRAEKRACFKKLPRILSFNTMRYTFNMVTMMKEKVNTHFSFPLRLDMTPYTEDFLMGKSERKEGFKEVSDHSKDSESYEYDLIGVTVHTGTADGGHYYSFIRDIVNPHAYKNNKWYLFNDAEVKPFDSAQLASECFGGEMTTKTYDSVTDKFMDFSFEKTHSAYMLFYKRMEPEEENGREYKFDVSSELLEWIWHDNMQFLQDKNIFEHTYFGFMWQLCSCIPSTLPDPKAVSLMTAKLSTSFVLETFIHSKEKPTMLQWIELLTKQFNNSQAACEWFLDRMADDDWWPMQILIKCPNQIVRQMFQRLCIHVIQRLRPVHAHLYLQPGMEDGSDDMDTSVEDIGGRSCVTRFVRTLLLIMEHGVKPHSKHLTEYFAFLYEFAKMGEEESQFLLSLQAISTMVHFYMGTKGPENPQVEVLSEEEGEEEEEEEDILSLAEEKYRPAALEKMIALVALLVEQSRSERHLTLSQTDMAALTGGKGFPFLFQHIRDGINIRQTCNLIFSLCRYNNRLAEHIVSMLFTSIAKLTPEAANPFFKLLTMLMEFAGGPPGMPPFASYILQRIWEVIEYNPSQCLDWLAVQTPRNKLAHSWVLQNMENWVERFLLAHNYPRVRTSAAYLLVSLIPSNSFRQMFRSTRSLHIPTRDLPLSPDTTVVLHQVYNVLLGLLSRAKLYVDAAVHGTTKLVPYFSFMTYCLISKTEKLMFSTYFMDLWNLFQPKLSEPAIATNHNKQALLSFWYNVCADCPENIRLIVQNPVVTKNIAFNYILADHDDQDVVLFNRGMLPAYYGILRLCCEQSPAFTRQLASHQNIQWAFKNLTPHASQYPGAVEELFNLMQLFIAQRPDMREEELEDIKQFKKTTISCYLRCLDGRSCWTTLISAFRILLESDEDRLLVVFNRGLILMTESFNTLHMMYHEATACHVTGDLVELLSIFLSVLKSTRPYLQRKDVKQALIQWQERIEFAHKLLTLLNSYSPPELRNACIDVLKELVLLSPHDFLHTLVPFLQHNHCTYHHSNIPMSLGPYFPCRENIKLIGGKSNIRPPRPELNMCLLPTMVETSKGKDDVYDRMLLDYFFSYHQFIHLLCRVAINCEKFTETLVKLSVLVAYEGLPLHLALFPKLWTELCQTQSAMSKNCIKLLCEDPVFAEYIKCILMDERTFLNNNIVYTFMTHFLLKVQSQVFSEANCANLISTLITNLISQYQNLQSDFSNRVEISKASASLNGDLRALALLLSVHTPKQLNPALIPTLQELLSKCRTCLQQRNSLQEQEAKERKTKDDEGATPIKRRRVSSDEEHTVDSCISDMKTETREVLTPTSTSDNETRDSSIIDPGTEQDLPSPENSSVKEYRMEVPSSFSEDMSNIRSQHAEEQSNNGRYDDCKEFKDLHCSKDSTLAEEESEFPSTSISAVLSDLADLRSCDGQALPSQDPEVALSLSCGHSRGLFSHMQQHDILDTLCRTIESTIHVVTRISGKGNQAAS
In short: (§1)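 HEK293T lysate, 495 µg per sample in Tris/CHAPS/IGEPAL buffer with protease inhibitors, was treated in triplicate with fragment at 200 µM or vehicle for 3 h and then with Biotin-Ahx-Ub-VS at 0.5 µM final for 1 h. Labelled DUBs were NeutrAvidin-enriched, digested with LysC and trypsin, and run by diaPASEF LC-MS/MS. Spectronaut label-free quantities were global-median-normalised, and values are average log2 fragment/vehicle ratios by unpaired t-test on proteins with ≥2 unique peptides.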

USP36 = target: T1, USP36 (UniProt Q9P275)
T1 sequence (whole entry): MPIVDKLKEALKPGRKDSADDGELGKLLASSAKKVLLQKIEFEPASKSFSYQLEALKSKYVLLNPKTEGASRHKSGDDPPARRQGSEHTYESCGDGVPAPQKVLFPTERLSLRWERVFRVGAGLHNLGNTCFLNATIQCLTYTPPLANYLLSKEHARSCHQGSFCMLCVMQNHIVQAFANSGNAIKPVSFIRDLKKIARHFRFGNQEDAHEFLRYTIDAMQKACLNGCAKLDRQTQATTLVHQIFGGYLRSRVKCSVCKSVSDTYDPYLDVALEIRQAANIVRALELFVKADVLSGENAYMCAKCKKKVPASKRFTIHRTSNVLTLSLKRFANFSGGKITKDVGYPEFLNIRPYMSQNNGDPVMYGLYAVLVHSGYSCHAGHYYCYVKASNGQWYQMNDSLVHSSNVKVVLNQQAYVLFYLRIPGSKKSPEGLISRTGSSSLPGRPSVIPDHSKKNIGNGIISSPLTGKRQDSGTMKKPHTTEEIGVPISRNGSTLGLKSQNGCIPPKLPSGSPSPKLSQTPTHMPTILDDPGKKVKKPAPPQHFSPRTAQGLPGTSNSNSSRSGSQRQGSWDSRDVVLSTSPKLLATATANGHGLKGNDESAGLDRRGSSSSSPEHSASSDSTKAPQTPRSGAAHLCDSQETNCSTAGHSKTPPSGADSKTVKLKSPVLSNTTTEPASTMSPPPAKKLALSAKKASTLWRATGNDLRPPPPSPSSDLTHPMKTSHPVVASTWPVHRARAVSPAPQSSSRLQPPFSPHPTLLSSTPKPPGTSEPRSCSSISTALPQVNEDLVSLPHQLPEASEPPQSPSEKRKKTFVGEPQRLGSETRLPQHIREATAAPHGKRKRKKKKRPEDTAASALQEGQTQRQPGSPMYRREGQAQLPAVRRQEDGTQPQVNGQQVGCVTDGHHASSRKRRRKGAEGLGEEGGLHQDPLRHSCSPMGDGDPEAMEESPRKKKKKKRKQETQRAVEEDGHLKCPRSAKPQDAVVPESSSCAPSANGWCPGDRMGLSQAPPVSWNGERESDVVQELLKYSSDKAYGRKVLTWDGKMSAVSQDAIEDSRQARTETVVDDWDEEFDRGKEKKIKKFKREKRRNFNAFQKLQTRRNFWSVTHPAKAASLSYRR
In short: as §1

USP38 = target: T2, USP38 (UniProt Q8NB14)
T2 sequence (whole entry): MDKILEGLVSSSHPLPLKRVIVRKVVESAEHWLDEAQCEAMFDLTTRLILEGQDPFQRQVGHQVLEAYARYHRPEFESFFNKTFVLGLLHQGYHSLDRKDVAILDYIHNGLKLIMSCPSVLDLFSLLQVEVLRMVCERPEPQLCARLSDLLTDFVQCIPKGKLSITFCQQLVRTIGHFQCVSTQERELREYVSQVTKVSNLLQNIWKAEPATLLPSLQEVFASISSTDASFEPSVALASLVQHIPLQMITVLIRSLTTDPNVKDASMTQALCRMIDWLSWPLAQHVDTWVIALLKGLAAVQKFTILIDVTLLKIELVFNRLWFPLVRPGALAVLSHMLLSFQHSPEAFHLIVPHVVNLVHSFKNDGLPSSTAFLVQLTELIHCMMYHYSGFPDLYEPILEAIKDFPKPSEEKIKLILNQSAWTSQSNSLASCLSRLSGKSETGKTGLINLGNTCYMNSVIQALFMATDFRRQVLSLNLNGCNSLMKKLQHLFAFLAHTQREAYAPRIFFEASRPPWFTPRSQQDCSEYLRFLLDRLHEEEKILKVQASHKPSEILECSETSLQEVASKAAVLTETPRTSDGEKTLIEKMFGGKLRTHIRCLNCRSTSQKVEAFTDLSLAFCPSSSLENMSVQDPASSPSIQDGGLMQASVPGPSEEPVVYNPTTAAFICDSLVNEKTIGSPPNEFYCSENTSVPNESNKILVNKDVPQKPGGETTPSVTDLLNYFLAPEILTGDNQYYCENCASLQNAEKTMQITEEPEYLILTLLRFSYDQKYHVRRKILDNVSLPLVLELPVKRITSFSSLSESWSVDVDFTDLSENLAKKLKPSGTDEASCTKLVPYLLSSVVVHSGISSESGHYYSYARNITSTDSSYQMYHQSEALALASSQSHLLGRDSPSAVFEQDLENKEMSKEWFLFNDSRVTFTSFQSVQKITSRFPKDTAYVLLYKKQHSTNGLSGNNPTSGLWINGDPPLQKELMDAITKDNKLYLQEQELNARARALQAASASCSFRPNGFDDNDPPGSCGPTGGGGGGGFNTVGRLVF
In short: as §1

USP39 = target: T3, USP39 (UniProt Q53GS9)
T3 sequence (whole entry): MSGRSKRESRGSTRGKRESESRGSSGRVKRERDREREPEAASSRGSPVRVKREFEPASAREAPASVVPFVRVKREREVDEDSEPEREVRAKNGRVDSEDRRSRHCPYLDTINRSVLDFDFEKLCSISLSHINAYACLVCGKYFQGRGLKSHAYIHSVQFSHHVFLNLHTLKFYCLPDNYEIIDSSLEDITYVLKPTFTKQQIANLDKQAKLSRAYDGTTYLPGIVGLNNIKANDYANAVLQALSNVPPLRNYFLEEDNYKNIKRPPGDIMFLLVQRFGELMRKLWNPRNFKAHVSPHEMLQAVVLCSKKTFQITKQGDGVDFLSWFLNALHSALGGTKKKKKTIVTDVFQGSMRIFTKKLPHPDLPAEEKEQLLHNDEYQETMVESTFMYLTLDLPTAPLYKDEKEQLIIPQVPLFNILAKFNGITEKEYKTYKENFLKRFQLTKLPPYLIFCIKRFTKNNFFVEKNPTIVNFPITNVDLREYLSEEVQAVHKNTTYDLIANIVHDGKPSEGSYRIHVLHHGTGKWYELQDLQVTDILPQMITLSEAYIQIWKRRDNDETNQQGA
In short: as §1

USP4 = target: T4, USP4 (UniProt Q13107)
T4 sequence (whole entry): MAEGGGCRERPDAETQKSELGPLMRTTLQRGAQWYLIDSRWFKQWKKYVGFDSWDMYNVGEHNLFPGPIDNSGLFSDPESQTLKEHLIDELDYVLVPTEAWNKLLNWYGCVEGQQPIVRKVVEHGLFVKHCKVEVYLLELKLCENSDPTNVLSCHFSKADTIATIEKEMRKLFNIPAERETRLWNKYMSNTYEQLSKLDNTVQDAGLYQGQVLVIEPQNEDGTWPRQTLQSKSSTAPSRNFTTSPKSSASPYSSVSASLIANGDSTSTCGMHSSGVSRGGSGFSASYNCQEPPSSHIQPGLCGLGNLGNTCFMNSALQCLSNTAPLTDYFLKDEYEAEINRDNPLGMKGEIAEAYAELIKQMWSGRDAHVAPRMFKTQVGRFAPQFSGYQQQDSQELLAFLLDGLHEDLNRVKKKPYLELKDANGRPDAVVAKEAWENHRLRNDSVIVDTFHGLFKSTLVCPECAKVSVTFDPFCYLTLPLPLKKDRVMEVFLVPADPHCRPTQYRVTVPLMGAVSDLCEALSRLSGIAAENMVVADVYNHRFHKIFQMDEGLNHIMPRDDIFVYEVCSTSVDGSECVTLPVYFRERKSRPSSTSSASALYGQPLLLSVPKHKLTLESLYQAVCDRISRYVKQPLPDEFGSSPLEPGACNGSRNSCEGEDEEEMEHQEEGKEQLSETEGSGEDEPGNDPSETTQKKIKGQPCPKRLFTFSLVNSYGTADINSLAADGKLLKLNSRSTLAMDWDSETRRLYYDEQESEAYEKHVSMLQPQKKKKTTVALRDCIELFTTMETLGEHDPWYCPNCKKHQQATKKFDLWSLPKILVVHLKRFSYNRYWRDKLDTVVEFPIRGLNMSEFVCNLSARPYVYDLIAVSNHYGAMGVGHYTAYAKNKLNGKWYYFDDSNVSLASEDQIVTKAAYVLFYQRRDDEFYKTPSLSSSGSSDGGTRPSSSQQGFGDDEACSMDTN
In short: as §1

Measured: log2 ratio of Biotin-Ahx-Ub-VS probe labelling

Cc1ccc(C)c(Oc2ccc(CNC(=O)CCl)cn2)c1.Cl
inactive: USP34 -0.224 | USP36 -0.158 | USP38 -0.222 | USP39 0.00552 | USP4 -0.39
